We go through 20 compounds from PubChem BioAssay (NCI).

About 79,000 compounds went through this panel and 15% of them were active in at least one assay; those are over-represented in the sample as a whole. A number with no mark means an inactive call. Active and inactive are the calls of the source. No stated cut-off is given here; in the data, active means growth inhibition above about 70%; inactive means the rest.

Assay [1] is described as follows: NCI Yeast Anticancer Drug Screen. Data for the rad50 strain (AID 155).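 Further: 0% = growth of vehicle-only cultures of the same strain.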 The conditions noted are these: S. cerevisiae rad50 strain growth inhibition; at 50.0 µM; hits give high values. Summed up: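 Yeast carrying a defined DNA repair defect were exposed to test compounds, and growth was compared with vehicle-treated controls to give percent inhibition.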
Assay [2] is described as follows: NCI Yeast Anticancer Drug Screen. Data for the mec2-1 strain (AID 157). The conditions noted are these: S. cerevisiae mec2-1 strain, at 50.0 µM, hits give high values. Summed up:
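Each compound was tested on mec2-1 yeast, a strain altered in DNA damage repair or cell cycle control. Growth inhibition is reported relative to vehicle.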

Assay [3] is described as follows: NCI Yeast Anticancer Drug Screen. Data for the sgs1 mgt1 strain (AID 161).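 Further: 0% = growth of cultures given vehicle only.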 The conditions noted are these: S. cerevisiae sgs1 mgt1 strain, at 50.0 µM, hits give high values. The method, boiled down: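 Mutant yeast exposed to compound; growth scored against vehicle-only wells.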
Assay [4] can be described thus: NCI Yeast Anticancer Drug Screen. Data for the cln2 rad14 strain (AID 165).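 Further: 0% = growth equal to vehicle treated cultures.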 The conditions noted are these: S. cerevisiae cln2 rad14 strain, at 50.0 µM, hits give high values. The method, boiled down:
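Test compounds were added to cln2 rad14 yeast cultures; inhibition of growth was then determined by comparison with vehicle treatment.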

Assay [5] is described as follows: NCI Yeast Anticancer Drug Screen. Data for the bub3 strain (AID 167). The conditions noted are these: S. cerevisiae bub3 mutant strain, at 50.0 µM, hits give high values. The method, boiled down: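 Compounds were applied to a genetically altered yeast strain carrying a cell-cycle control defect. Growth inhibition was scored against vehicle-treated controls.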
Assay [6] can be described thus: NCI Yeast Anticancer Drug Screen. Data for the mlh1 rad18 strain (AID 175). The conditions noted are these: S. cerevisiae mlh1 rad18 strain growth inhibition; at 50.0 µM; hits give high values. The method, boiled down:
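Inhibition values reflect reduced growth of mutant yeast versus vehicle-treated controls following compound exposure; the mutations affect DNA damage repair.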

`CN=C(NC#N)NCCSCc1nc[nH]c1C`: the growth inhibition is 20.3% in assay [1]; 16.8% in assay [2]; -17.5% in assay [3]; -5.2% in assay [4]; -16.6% in assay [5]; -29.2% in assay [6].

For the compound `COc1ccc2nc3cc(Cl)ccc3c(NCCNCC(C)(C)O)c2c1`, the growth inhibition is 23.4% in assay [1]; 15.8% in assay [2]; 18.5% in assay [3]; 63.8% in assay [4]; 27.1% in assay [5]; 22.1% in assay [6].

Turning to `CC(=O)N(C)C1=C(Sc2ccc([N+](=O)[O-])cc2)C(=O)c2ccccc2C1=O`, the growth inhibition in assay [1] is 97% (active); in assay [2], 99.5% (active); in assay [3] it was 97.5% (active); in assay [4] it was 99% (active); in assay [5], 99.1% (active); in assay [6], 98.9% (active).

Regarding `Fc1cccc(CSC(=S)Nc2ccc(Cl)c(C(F)(F)F)c2)c1`, the growth inhibition in assay [1] is 99.1% (active); in assay [2], 99.5% (active); in assay [3], 99.5% (active); in assay [4], 99.2% (active); in assay [5], 99.2% (active); in assay [6], 99% (active).

For the compound `O=C(OCc1ccccc1CN1CCCCC1)c1ccc([N+](=O)[O-])cc1Cl`, the growth inhibition in assay [1] is -7.4%; in assay [2], -6.45%; in assay [3] it was 0.85%; in assay [4] it was -34.9%; in assay [5] it was -2.6%; in assay [6] it was -29.7%.

For the compound `CC(=O)CCC(=O)CCC(C)=O`, the growth inhibition in assay [1] was -0.05%; in assay [2], 30.4%; in assay [3], 6.05%; in assay [4], -1.85%; in assay [5], 29.1%; in assay [6], -2.7%.

`O=C(O)Cc1cccc(C(=O)O)c1`: the growth inhibition is -1.55% in assay [1]; -8% in assay [2]; -7.3% in assay [3]; 8.4% in assay [4]; -0.45% in assay [5]; -3.35% in assay [6].

As to `Cc1ccc(N=N/C(=N/NC(=O)c2cc(Cl)ccc2C(=O)c2ccccc2)c2ccc(N(CCC#N)CCC#N)cc2C)cc1`, the growth inhibition is -8.5% in assay [1]; 2.5% in assay [2]; -18.5% in assay [3]; -2.1% in assay [4]; -23.6% in assay [5]; 5.2% in assay [6].

As for `COc1ccc(-c2c(C#N)c(S)n(NS(=O)(=O)c3ccccc3)c(=O)c2C#N)cc1`, the growth inhibition in assay [1] is 16.8%; in assay [2] it was 56.7%; in assay [3], 43.7%; in assay [4], -1.5%; in assay [5] it was 34%; in assay [6] it was 58%.

For `CNCCC(=O)C1CCC(OC)CC1` (stereo not given), the growth inhibition in assay [1] was 26.2%; in assay [2], -3%; in assay [3] it was 2.1%; in assay [4], -49.5%; in assay [5] it was 5.45%; in assay [6] it was -8.45%.

With `CS(=O)(=O)c1nc(Cl)c2[nH]c(Cl)nc2n1`, the growth inhibition was 16.9% in assay [1]; -19.5% in assay [2]; 5.35% in assay [3]; -11.3% in assay [4]; 12.2% in assay [5]; 22% in assay [6].

As for `COCOc1ccc(C=O)cc1`, the growth inhibition in assay [1] was 9.75%; in assay [2], 13.1%; in assay [3], -14.3%; in assay [4] it was -4.6%; in assay [5], -14.1%; in assay [6], -5.65%.

For the compound `CCCCCCCCCc1ccc(OCCOC(=O)OCCOc2ccc(CCCCCCCCC)cc2)cc1`, the growth inhibition in assay [1] is 40.9%; in assay [2], -21.9%; in assay [3], 16%; in assay [4], 13.8%; in assay [5], 4.4%; in assay [6], 31.6%.

With `O=C(C=C(C(F)(F)F)C(F)(F)F)/C=C/c1ccccc1`, the growth inhibition was 99.5% (active) in assay [1]; 99.7% (active) in assay [2]; 99.5% (active) in assay [3]; 99.5% (active) in assay [4]; 99.3% (active) in assay [5]; 99.4% (active) in assay [6].

With `CCCC(=O)Oc1ccc(C(C)(C)C)cc1`, the growth inhibition in assay [1] is 38.7%; in assay [2], 6.75%; in assay [3] it was 15.2%; in assay [4], 10.8%; in assay [5], 20.4%; in assay [6], 5.5%.

Consider `CC1CN1C(=O)Nc1cccc2c(NC(=O)N3CC3C)cccc12` (stereo not given), for which the growth inhibition is -21.9% in assay [1]; -12.4% in assay [2]; -8.85% in assay [3]; -15.8% in assay [4]; 22.4% in assay [5]; -2.45% in assay [6].

Turning to `CCCN1C(=O)CC(NC(C)=O)C1=O` (stereo not given), the growth inhibition was -2.85% in assay [1]; 6.45% in assay [2]; 8.1% in assay [3]; -17.9% in assay [4]; -5.85% in assay [5]; 9.65% in assay [6].

As for `O=C(OCC(OC(=O)c1ccccc1)C(OC(=O)c1ccccc1)C(OC(=O)c1ccccc1)C(COC(=O)c1ccccc1)OC(=O)c1ccccc1)c1ccccc1` (stereo not given), the growth inhibition in assay [1] is 22.1%; in assay [2], 10%; in assay [3] it was 10.7%; in assay [4] it was 5.55%; in assay [5], -5.45%; in assay [6], 7.65%.

On to `CC12CCC3C(CCC4CC(O)(C(=O)O)CC43C)C1CCC2O` (stereo not given), for which the growth inhibition was -16.9% in assay [1]; -3.05% in assay [2]; -19.9% in assay [3]; 5.15% in assay [4]; -7.55% in assay [5]; -19.3% in assay [6].

For `CCCC1(c2ccccc2)SCC(=O)NC1=O` (stereo not given), the growth inhibition in assay [1] was 31.3%; in assay [2], -0.2%; in assay [3], -16.6%; in assay [4] it was -25.6%; in assay [5], -14.2%; in assay [6] it was -25.9%.
